In PubChem BioAssay (NCATS) one finds max response, outcome and Potency data, which are given here for 20 compounds.

In one experiment the test system is CRL-7250. Kind of experiment: Cytotoxic Profiling of Annotated Libraries Using Quantitative High-Throughput Screening (AID 1296008). As to max response: % is scaled to controls: 0 for no effect and ±100 for the full control effect. The conditions noted are these: Five cell lines viability, CellTiter-Glo ATP luminescence, 48-72 h; max response: stronger effect = lower value. A digest of the protocol: (§1)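 Cells exposed to compounds for 48 or 72 hr at 37 degrees Celsius. Viability read as ATP-coupled luminescence with CellTiter-Glo after 10 min at room temperature.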

For another experiment, the system named is HaCat. The description is as above. The conditions noted are these: Five cell lines viability, CellTiter-Glo ATP luminescence, 48-72 h; max response: stronger effect = lower value. A digest of the protocol:
as §1

In the next experiment the test system is KB-3-1. The description is as above. The conditions noted are these: Five cell lines viability, CellTiter-Glo ATP luminescence, 48-72 h; max response: stronger effect = lower value. A digest of the protocol:
as §1

Another experiment relates to HEK293. Described as above. The conditions noted are these: Five cell lines viability, CellTiter-Glo ATP luminescence, 48-72 h; max response: stronger effect = lower value. In a few lines: as §1
Another experiment deals with HB3. Description: qHTS profiling for inhibitors of Plasmodium falciparum proliferation (AID 504749). The conditions noted are these: P. falciparum in erythrocytes, SYBR Green DNA, 72 h; series mostly up to 28.7 µM. A digest of the protocol:
(§2)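 SYBR Green fluorescence (ex 485 nm, em 535 nm) reports parasite DNA after 72 h compound exposure of infected red cells at 0.3% parasitemia, 2.5% hematocrit; signal normalized to 0.29 uM artemisinin and vehicle wells.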

A further experiment deals with JCK. The description is as above. The conditions noted are these: P. falciparum in erythrocytes, SYBR Green DNA, 72 h; series mostly up to 28.7 µM. In a few lines: as §2
The test system of the next experiment is N140. The experiment is described as above. The conditions noted are these: P. falciparum in erythrocytes, SYBR Green DNA, 72 h; series mostly up to 28.7 µM. In a few lines:
as §2

The next experiment has as its system P93_24. The experiment is described as above. The conditions noted are these: P. falciparum in erythrocytes, SYBR Green DNA, 72 h; series mostly up to 28.7 µM. A digest of the protocol: as §2
A further experiment concerns P94_40. Described as above. The conditions noted are these: P. falciparum in erythrocytes, SYBR Green DNA, 72 h; series mostly up to 28.7 µM. In a few lines:
as §2

Another experiment concerns PAD. Described as above. The conditions noted are these: P. falciparum in erythrocytes, SYBR Green DNA, 72 h; series mostly up to 28.7 µM. In a few lines: as §2
For another experiment, the system named is PC15. The experiment is described as above. The conditions noted are these: P. falciparum in erythrocytes, SYBR Green DNA, 72 h; series mostly up to 28.7 µM. In a few lines:
as §2

The test system of a further experiment is PC26. The description is as above. The conditions noted are these: P. falciparum in erythrocytes, SYBR Green DNA, 72 h; series mostly up to 28.7 µM. A digest of the protocol:
as §2

A further experiment deals with PC49. The description is as above. The conditions noted are these: P. falciparum in erythrocytes, SYBR Green DNA, 72 h; series mostly up to 28.7 µM. In a few lines:
as §2

The test system of the next experiment is SC27B. Described as above. The conditions noted are these: P. falciparum in erythrocytes, SYBR Green DNA, 72 h; series mostly up to 28.7 µM. In a few lines:
as §2

The subject of the next experiment is TAB109. The experiment is described as above. The conditions noted are these: P. falciparum in erythrocytes, SYBR Green DNA, 72 h; series mostly up to 28.7 µM. A digest of the protocol:
as §2

Another experiment deals with TAB113. Described as above. The conditions noted are these: P. falciparum in erythrocytes, SYBR Green DNA, 72 h; series mostly up to 28.7 µM. A digest of the protocol: as §2
In a further experiment the test system is TAB165. The experiment is described as above. The conditions noted are these: P. falciparum in erythrocytes, SYBR Green DNA, 72 h; series mostly up to 28.7 µM. In a few lines:
as §2

Where “and” joins values, the source holds several entries; their conditions need not be identical. Equal entries are not always repeated. Records with an inconclusive call do not appear. A number with no mark means an inactive call. Calls of active or inactive are those of the source. Calls follow the shape of the dose curve; as a rule, active = well fitted inhibition curve with a large enough effect; inconclusive = small, poorly fitted or top-dose-only effect; inactive = flat fitted curve, though single readings scatter.
Also: nearly all actives have a fitted effect of over 60% in size.
Potency is read from the fitted curve at half-maximal effect.

With `CCOP(=O)(NC(C)C)Oc1ccc(SC)c(C)c1` (configuration not stated), the max response with CRL-7250 is -0.0778%; in the experiment on KB-3-1 it was -7.33%. Moreover, in the experiment on HaCat, the outcome was inactive.

Turning to `CC[C@H]1C=CC=CC[C@@H](C)[C@H](O)[C@@](C)(O)C(=O)[C@@H](C)[C@H](O)[C@@H](C)C(=O)[C@@H](C)[C@H](O)[C@@H](C)C=CC(=O)O[C@@H]2[C@@H](C)[C@H](CC1)O[C@]1(CC[C@H](C)[C@H](C[C@@H](C)O)O1)[C@H]2C`, the Potency was 18.7 µM (active) with CRL-7250, 0.332 µM (active) in the experiment on HEK293 and 0.372 µM (active) in the experiment on KB-3-1.

As for `CN1CCN(c2ccc([N+](=O)[O-])c3no[n+]([O-])c23)CC1`, the max response in the experiment with CRL-7250 was 3.76% and -14.8%; in the experiment on HaCat, 4.94% and 1.91%. Moreover, the compound was called inactive in the experiment with KB-3-1.

`C[C@H]1CCCC=CC2C[C@H](O)C[C@@H]2[C@H](O)C=CC(=O)O1` (some centres not stated): the max response in the experiment with CRL-7250 was -95.9%; in the experiment on HaCat, -111%. Also, the Potency in the experiment on KB-3-1 was 0.001 µM (active).

As for `O=C(O)c1cc(Oc2ccc(C(F)(F)F)cc2Cl)ccc1[N+](=O)[O-]`, the max response with CRL-7250 is -0.373%; in the experiment with KB-3-1, -8.96%.

As to `O=S(=O)(CC1CS1)c1ccc(Oc2ccccc2)cc1` (configuration not stated), the max response with CRL-7250 was -6.75%; with HaCat, 3.29%; with KB-3-1 it was 0.22%.

Take `ClC1=C(Cl)[C@]2(Cl)[C@@H]3[C@@H]4C[C@@H]([C@H]5O[C@@H]45)[C@@H]3[C@@]1(Cl)C2(Cl)Cl`: the max response in the experiment on KB-3-1 was 13.3%.

Consider `O=C(Nc1ccccc1-c1ccc(Cl)cc1)c1cccnc1Cl`, for which the max response in the experiment on CRL-7250 was -3.67%; in the experiment on KB-3-1, -17.8%.

As for `O=[N+]([O-])c1cc([N+](=O)[O-])c2ccccc2c1`, the result in the experiment with HaCat was inactive. Further, the max response in the experiment with KB-3-1 is -6.84%.

For `CC(=O)O[C@@]12CO[C@H]1C[C@H](O)[C@@]1(C)C(=O)[C@H](O)C3=C(C)[C@@H](O)C[C@@](O)([C@@H](OC(=O)c4ccccc4)[C@@H]21)C3(C)C`, the figures for the Potency in the experiment on HEK293 and with KB-3-1 were 2.96 µM (active) and 3.32 µM (active), respectively.

Take `CC(=CCCC1=CCC(C2=CC(=O)OC2O)OC1O)CCC1=C(C)CCCC1(C)C` (configuration not stated): the max response in the experiment on HaCat is -18.3%; in the experiment with KB-3-1, -6.74%.

Consider `O=[N+]([O-])c1c2ccccc2cc2ccccc12`, for which the results for the max response in the experiment with HEK293, with HaCat and with KB-3-1 were -16%, 3.41% and -16.7%, respectively.

In the case of `c1ccc(C2(c3ccccc3)CC2C2=NCCN2)cc1` (configuration not stated), the Potency result in the experiment with HB3, in the experiment on JCK, with N140, with P93_24, in the experiment on P94_40 and in the experiment on PAD was “inactive” throughout. Further, the Potency result in the experiment on PC26, in the experiment with PC49, in the experiment on SC27B, in the experiment with TAB109, with TAB113 and in the experiment with TAB165 was “inactive” each time. Besides, the Potency in the experiment on PC15 is 5.62 µM (active). Further, in the experiment with KB-3-1, the max response is -1.25%.

For `C[N+](C)(C)CC(=O)O`, the max response in the experiment with HEK293 is -2.82%; with HaCat it was 3.56%; with KB-3-1 it was -11.7% and 3.15%.

Turning to `C=CCC1=C(C)C(OC(=O)C2C(C=C(C)C)C2(C)C)CC1=O` (configuration not stated), the Potency in the experiment with HEK293 is 19.3 µM (active). In addition, the compound was classed as inactive in the experiment with HaCat. The max response in the experiment with KB-3-1 is -7.18%.

For `CCO/N=C(\CC)C1=C(O)CC(c2c(C)cc(C)cc2C)CC1=O` (configuration not stated), the Potency with HEK293 was 24.3 µM (active). For the same compound, the max response with HaCat is -8.94%; with KB-3-1, -11.8%.

On to `N#C[C@H](O[C@@H]1O[C@H](CO[C@@H]2O[C@H](CO)[C@H](O)[C@H](O)[C@H]2O)[C@H](O)[C@H](O)[C@H]1O)c1ccccc1`, for which, in the experiment with HEK293, the Potency was 23.5 µM (active).

Consider `CC=C(C)C(=O)N[C@@H](c1ccccc1)[C@@H](O)C(=O)O[C@H]1C[C@@]2(O)[C@@H](OC(=O)c3ccccc3)[C@@H]3[C@]4(OC(C)=O)CO[C@@H]4C[C@H](O)[C@@]3(C)C(=O)[C@H](OC(C)=O)C(=C1C)C2(C)C`, for which the max response in the experiment on HEK293 was -78.1%. In addition, the Potency in the experiment with KB-3-1 was 0.001 µM (active).

For `CC[C@@H]1[C@@H](C)O[C@@](O)([C@@H](C)[C@H](O)[C@H](C)[C@H]2OC(=O)C=CC=C[C@@H](C)[C@@H]([C@@H](C)[C@@H](O)[C@H](C)[C@@]3(O)C[C@H](O[C@H]4C[C@H](O)[C@H](O)[C@H](C)O4)[C@H](CC)[C@@H](C)O3)OC(=O)C=CC=C[C@@H]2C)C[C@H]1O[C@H]1C[C@H](O)[C@H](O)[C@H](C)O1`, the values for the Potency in the experiment on HEK293, in the experiment with HaCat and in the experiment on KB-3-1 were 1.18 µM (active), 3.32 µM (active) and 5.9 µM (active), respectively.

Consider `O=C(O)CNC(=O)c1c(O)c2ccccc2n(Cc2ccccc2)c1=O`, for which the max response is 1.22% in the experiment on HEK293; 5.38% and 7.42% in the experiment with KB-3-1. Moreover, the compound was classed as inactive in the experiment on HEK293 and in the experiment on HaCat.
